Data taken from PubChem BioAssay (Tox21).
Records with an inconclusive call do not appear. The source made the active and inactive calls. Unless noted, calls follow the shape of the dose curve; as a rule, active = well fitted curve in the direction sought with a large enough effect in the repeat runs; inconclusive = weak or mixed curves; inactive = no such curve, though single readings can be large; an effect the other way counts as inactive or inconclusive.

Assays:
[1] = qHTS assay for small molecule agonists of the p53 signaling pathway (AID 651631; calls by dose curve; also: nearly all actives have a fitted effect of over 15% in size)
Method in brief: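 HCT-116 cells carrying a stable p53 response element–beta-lactamase reporter were plated, rested 5 h at 37 °C, then exposed to compound in DMSO for 16 h at 37 °C; reporter activity was read as FRET substrate fluorescence after 2 h at room temperature.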

[2] = qHTS assay for small molecules that induce genotoxicity in human embryonic kidney cells expressing luciferase-tagged ATAD5 (AID 651632); also: nearly all actives have a fitted effect of over 15% in size
Method in brief: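 ATAD5-luc HEK293T, 2,000 cells/well; cpd or DMSO pin-transferred; 16 hr, 37C/5% CO2; Amplite 30 min RT; luminescence.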

[3] = qHTS assay for small molecule agonists of the p53 signaling pathway - cell viability (AID 651633; calls by dose curve; also: series mostly up to about 83 µM; nearly all actives have a fitted effect of over 30% in size)
Method in brief: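 p53RE-bla cells, seeded at 4,000 per well and rested 5 h at 37 C/5% CO2, received compounds in DMSO for 16 h at 37 C. CellTiter-Glo was then added, and luminescence was read after 30 min at room temperature to gauge cytotoxicity.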

[4] = qHTS assay for small molecules that induce genotoxicity in human embryonic kidney cells expressing luciferase-tagged ATAD5 - cell viability (AID 651634; calls by dose curve; also: nearly all actives have a fitted effect of over 25% in size)
Method in brief: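 Fluorescence from CellTiter-Fluor, reporting protease activity within live cells, served as the viability read-out. HEK293T cells carrying luciferase-tagged ATAD5 had been treated with compound for 15.5 hr at 37C.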

[5] = qHTS assay for small molecule disruptors of the mitochondrial membrane potential - cell viability (AID 720634; calls by dose curve;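 also: human HepG2 liver cancer cells; series mostly up to about 83 µM; nearly all actives have a fitted effect of over 20% in size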)
Method in brief: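 Cells: HepG2, 2,000/well, attached overnight. Compound 1 hr, 37 C/5% CO2. +m-MPI dye, +CellTiter-Glo 30 min RT. Readout: luminescence (ATP).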

[6] = qHTS assay for small molecule disruptors of the mitochondrial membrane potential (AID 720635)
Method in brief: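 HepG2 cells (2,000/well) attached overnight at 37C, then took compound for 1 hr at 37C, 5% CO2. Mito-MPS dye was added for 30 min; fluorescence was read at 490/535 nm (monomers) and 540/590 nm (aggregates).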

[7] = qHTS assay to test for compound auto fluorescence at 590 nm (red) in HepG2 cells (AID 720674)
Method in brief: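 Rose Bengal sodium served as the red fluorophore standard. HepG2 monolayers (overnight attachment, MEM with 10% FBS) were exposed to test compounds for 1 hr at 37 C and read at Ex 540/Em 590 nm.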

[8] = qHTS assay to test for compound auto fluorescence at 535 nm (green) in HepG2 cells (AID 720675)
[9] = qHTS assay to test for compound auto fluorescence at 460 nm (blue) in HEK293 cells (AID 720678)
Method in brief: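 Measured: blue fluorescence (Ex 405/Em 460 nm) of compound-treated HEK293 cells, incubated overnight at 37C with 5% CO2 and scaled to triamterene equivalents.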

[10] = qHTS assay to test for compound auto fluorescence at 590 nm (red) in HEK293 cells (AID 720679)
Method in brief: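 Using HEK293 cells at 2,000 per well, the screen added 23 nL of each compound after cell attachment and incubated overnight (37C, 5% CO2). The plate reader then captured red-label fluorescence, Ex/Em 540/590nm.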
% is scaled to controls: 0 for no effect and ±100 for the full control effect.

CN1[C@@H]2CC[C@H]1CC(OC(=O)C(O)c1ccccc1)C2 (stereo not given in full)
inactive: Potency [1] | Potency [2] | Potency [3] | Potency [4] | outcome [5] | Potency [6] | outcome [7] | outcome [8] | outcome [9] | outcome [10]

CCCCOCCOC(=O)CCCCCCCCC(=O)OCCOCCCC
inactive: Potency [1] | Potency [2] | Potency [3] | Potency [4] | outcome [5] | outcome [7] | outcome [8] | outcome [9] | outcome [10]

C=COC(=O)C(C)(CC)CCC(C)C (stereo not given)
inactive: Potency [1] | Potency [2] | Potency [3] | Potency [4] | outcome [5] | outcome [7] | outcome [8] | outcome [9] | outcome [10]

Cc1ccc(C(=O)c2ccccc2)cc1
inactive: Potency [1] | Potency [2] | Potency [3] | Potency [4] | outcome [5] | outcome [7] | outcome [8] | outcome [9]

CCCCN1C=CN(C)C1
inactive: Potency [1] | Potency [2] | Potency [3] | Potency [4] | outcome [5] | fluorescence, relative to Rose Bengal [7] -0.0028% [at 18.6 µM] | fluorescence, % of triamterene [9] 0.173% [at 18.6 µM] | fluorescence, % of fluorescent control [10] -0.0345% [at 18.6 µM]

CCOC(=O)C1=NOC(c2ccccc2)(c2ccccc2)C1
inactive: Potency [1] | Potency [2] | Potency [3] | Potency [4] | outcome [5] | outcome [7] | outcome [9] | outcome [10]

CC12CCC(C(=O)C1=O)C2(C)C (stereo not given)
inactive: Potency [1] | Potency [2] | Potency [3] | Potency [4] | outcome [5] | Potency [6] | outcome [7] | outcome [9] | outcome [10]

CC1=CC(=O)[C@H]2C[C@@H]1C2(C)C
inactive: Potency [1] | Potency [2] | Potency [3] | Potency [4] | outcome [5] | outcome [7] | outcome [8] | outcome [9] | outcome [10]

CC1=CCC(O)(C(C)C)CC1 (stereo not given)
inactive: Potency [1] | Potency [2] | Potency [3] | Potency [4] | outcome [5] | outcome [7] | outcome [8] | outcome [9] | outcome [10]

CN(C)CCCN(C)CCCN(C)C
inactive: Potency [1] | Potency [2] | Potency [3] | Potency [4] | outcome [5] | outcome [7] | outcome [8] | outcome [9] | outcome [10]

CCCCCCCCCCCCSC
inactive: Potency [1] | Potency [2] | Potency [3] | Potency [4] | outcome [5] | outcome [7] | outcome [8] | outcome [9] | outcome [10]

CCCC(C)C(=O)OCC (stereo not given)
inactive: Potency [1] | Potency [2] | Potency [3] | Potency [4] | outcome [5] | Potency [6] | outcome [7] | outcome [8] | outcome [9] | outcome [10]

CCOC(=O)COC(=O)c1ccccc1C(=O)OCC
inactive: Potency [1] | Potency [2] | Potency [3] | Potency [4] | outcome [5] | outcome [7] | outcome [8] | outcome [9] | outcome [10]

O=[N+]([O-])c1ccc(/C=N\O)o1
inactive: Potency [1] | Potency [2] | Potency [3] | Potency [4] | outcome [5] | outcome [7] | outcome [8] | outcome [9]

CN(C)CCN(C)CCN(C)C
inactive: Potency [1] | Potency [2] | Potency [3] | Potency [4] | outcome [5] | outcome [7] | outcome [8] | outcome [9] | outcome [10]

NC(=O)N[C@@H](CCC(=O)O)C(=O)O
inactive: Potency [1] | Potency [2] | Potency [3] | Potency [4] | outcome [5] | Potency [6] | outcome [7] | outcome [8] | outcome [9] | outcome [10]

CCCCCC(=O)OCCc1ccccc1
inactive: Potency [1] | Potency [2] | Potency [3] | Potency [4] | outcome [5] | outcome [7] | outcome [8] | outcome [9] | outcome [10]

C[C@@H]1C[C@H]2[C@@H]3C[C@H](F)C4=CC(=O)C(Cl)=C[C@]4(C)[C@@]3(F)[C@@H](O)C[C@]2(C)[C@@]1(O)C(=O)CO
inactive: Potency [1] | Potency [2] | Potency [3] | Potency [4] | outcome [5] | outcome [7] | outcome [9] | outcome [10]

CCCCCCCC1CCCC1=O (stereo not given)
inactive: Potency [1] | Potency [2] | Potency [3] | Potency [4] | outcome [5] | outcome [7] | outcome [8] | outcome [9] | outcome [10]

C[N+](C)(C)CCCCCCCCCC[N+](C)(C)C
inactive: Potency [1] | Potency [2] | Potency [3] | Potency [4] | outcome [5] | outcome [7] | outcome [9] | outcome [10]

CCN1CCOCC1
inactive: Potency [1] | Potency [2] | Potency [3] | Potency [4] | outcome [5] | Potency [6] | outcome [7] | outcome [8] | outcome [9] | outcome [10]

CCC(=O)OCc1ccccc1
inactive: Potency [1] | Potency [2] | Potency [3] | Potency [4] | outcome [5] | outcome [7] | outcome [9] | outcome [10]

c1ccc2sc(SN3CCOCC3)nc2c1
inactive: Potency [1] | Potency [2] | Potency [3] | Potency [4] | outcome [5] | outcome [7] | outcome [9]

CC1OC1C1CCC2(C)OC2C1 (stereo not given)
inactive: Potency [1] | Potency [2] | Potency [3] | Potency [4] | outcome [5] | outcome [7] | outcome [8] | outcome [9]

CCOc1ccccc1OCC
inactive: Potency [1] | Potency [2] | Potency [3] | Potency [4] | outcome [5] | Potency [6] | outcome [7] | outcome [8] | outcome [9] | outcome [10]
